Data published in the supplement of paper PMC11732987, “Enantioselective OTUD7B fragment discovery through chemoproteomics screening and high-throughput optimisation” (Communications Chemistry, 2025).

Columns and labels:
Assay in all cases: log2 ratio of Biotin-Ahx-Ub-VS probe labelling (fragment/DMSO); higher = less target engagement (more negative = stronger competition), active = hit call of the paper (q ≤ 0.05, log2 ratio ≤ -1)
Conditions in all cases: compound concentration: 200 uM; treatment time: 3 h
[1] = target: T1, OTUD6B (UniProt Q8N6M0)
T1 sequence (whole entry): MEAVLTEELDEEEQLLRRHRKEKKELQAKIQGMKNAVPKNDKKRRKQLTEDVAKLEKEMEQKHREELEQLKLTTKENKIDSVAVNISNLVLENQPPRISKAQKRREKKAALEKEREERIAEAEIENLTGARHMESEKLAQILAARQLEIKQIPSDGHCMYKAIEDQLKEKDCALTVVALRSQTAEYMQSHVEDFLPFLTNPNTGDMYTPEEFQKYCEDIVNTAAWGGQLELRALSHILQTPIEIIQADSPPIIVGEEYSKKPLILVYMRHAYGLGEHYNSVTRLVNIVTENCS
Summary of the method: (§1)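 HEK293T lysate (495 µg per sample, in Tris/CHAPS/IGEPAL buffer with protease inhibitors) was exposed in triplicate for 3 h to fragment at 200 µM or to vehicle, then to Biotin-Ahx-Ub-VS at 0.5 µM final for 1 h. Labelled DUBs were enriched on NeutrAvidin, digested with LysC and trypsin, and analysed by diaPASEF LC-MS/MS. Spectronaut label-free quantities were normalised to the global median, and values are average log2 ratios of fragment over vehicle from an unpaired t-test. Only proteins with ≥2 unique peptides were used.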

[2] = target: T2, OTUD7B (UniProt Q6GQQ9)
T2 sequence (whole entry): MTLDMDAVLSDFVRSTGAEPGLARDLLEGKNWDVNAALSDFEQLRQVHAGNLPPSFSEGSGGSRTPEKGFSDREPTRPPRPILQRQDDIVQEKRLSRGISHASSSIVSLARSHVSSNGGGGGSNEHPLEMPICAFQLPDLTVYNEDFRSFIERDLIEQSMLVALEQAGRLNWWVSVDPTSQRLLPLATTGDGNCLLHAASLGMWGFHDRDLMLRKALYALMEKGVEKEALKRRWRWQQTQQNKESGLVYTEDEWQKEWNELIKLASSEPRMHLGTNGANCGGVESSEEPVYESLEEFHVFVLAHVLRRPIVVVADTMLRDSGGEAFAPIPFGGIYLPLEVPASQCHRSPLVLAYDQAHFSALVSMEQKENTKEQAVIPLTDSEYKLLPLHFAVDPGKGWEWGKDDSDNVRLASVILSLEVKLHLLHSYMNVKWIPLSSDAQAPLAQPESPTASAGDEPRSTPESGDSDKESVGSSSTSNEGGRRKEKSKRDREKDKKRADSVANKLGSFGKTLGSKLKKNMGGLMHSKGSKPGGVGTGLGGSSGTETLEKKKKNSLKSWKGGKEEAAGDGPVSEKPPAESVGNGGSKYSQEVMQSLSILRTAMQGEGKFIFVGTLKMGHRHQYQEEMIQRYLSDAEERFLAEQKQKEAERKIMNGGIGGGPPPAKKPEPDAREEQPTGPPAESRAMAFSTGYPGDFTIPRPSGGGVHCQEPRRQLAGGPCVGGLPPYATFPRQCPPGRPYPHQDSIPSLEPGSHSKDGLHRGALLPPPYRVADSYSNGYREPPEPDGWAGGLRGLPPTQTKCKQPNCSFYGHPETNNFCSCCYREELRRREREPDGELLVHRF
Summary of the method: as §1

[3] = target: PRPF8 (UniProt Q6P2Q9)
Summary of the method: as §1

[4] = target: T3, PSMD7 (UniProt P51665)
T3 sequence (whole entry): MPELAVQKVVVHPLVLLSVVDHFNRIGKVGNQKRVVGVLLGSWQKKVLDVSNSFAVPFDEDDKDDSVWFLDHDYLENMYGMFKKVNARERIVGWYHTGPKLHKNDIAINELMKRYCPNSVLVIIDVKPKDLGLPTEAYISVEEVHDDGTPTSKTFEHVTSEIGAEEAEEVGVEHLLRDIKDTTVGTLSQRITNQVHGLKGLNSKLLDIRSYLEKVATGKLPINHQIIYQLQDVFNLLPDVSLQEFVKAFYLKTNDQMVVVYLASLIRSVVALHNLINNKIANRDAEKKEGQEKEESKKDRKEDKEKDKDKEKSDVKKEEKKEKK
Summary of the method: as §1

[5] = target: UCHL1 (UniProt P09936)
Summary of the method: as §1

[6] = target: T4, UCHL3 (UniProt P15374)
T4 sequence (whole entry): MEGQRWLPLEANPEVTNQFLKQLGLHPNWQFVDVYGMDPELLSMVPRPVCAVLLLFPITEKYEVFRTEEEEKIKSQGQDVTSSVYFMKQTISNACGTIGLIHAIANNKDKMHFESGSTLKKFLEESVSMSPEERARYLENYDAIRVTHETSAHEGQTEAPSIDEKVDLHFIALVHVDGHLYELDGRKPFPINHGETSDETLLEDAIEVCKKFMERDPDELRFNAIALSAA
Summary of the method: as §1

[7] = target: T5, UCHL5 (UniProt Q9Y5K5)
T5 sequence (whole entry): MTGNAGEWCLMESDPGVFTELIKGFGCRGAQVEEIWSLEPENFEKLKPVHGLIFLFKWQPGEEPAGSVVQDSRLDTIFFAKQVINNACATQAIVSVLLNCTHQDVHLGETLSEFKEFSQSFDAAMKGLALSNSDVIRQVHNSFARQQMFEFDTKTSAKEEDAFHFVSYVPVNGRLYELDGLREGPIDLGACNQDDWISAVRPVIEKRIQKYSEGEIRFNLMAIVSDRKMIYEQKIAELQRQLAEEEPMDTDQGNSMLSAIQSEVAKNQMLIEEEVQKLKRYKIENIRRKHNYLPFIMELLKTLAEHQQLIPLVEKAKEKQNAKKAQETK
Summary of the method: as §1

[8] = target: USP10 (UniProt Q14694)
Summary of the method: as §1

[9] = target: T6, USP15 (UniProt Q9Y4E8)
T6 sequence (whole entry): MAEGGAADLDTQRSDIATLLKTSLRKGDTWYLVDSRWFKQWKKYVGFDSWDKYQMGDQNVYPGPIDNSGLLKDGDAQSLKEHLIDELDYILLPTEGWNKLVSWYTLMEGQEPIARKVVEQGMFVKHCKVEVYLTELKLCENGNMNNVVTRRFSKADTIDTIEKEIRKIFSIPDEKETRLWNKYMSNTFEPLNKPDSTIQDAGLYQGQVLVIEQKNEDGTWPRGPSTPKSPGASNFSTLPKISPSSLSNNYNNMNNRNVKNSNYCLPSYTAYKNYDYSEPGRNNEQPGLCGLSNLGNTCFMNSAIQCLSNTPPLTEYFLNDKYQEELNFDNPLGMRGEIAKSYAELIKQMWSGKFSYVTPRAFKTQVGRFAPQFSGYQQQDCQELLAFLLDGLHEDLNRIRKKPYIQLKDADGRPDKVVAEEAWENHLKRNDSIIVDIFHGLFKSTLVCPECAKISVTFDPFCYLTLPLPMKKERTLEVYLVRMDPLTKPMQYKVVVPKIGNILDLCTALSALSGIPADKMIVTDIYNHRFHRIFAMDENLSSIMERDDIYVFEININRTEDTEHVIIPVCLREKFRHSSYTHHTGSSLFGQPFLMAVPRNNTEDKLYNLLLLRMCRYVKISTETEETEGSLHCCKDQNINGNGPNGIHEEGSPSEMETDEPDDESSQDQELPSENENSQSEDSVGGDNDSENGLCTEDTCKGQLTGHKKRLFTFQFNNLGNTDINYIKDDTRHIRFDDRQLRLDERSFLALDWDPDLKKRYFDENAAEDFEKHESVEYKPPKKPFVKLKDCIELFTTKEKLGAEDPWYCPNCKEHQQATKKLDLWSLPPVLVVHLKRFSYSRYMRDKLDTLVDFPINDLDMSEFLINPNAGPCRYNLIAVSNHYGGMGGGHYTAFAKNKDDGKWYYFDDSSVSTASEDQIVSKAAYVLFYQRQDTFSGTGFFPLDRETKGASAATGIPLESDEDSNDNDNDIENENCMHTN
Summary of the method: as §1

[10] = target: USP16 (UniProt Q9Y5T5)
Summary of the method: as §1

Measured: log2 ratio of Biotin-Ahx-Ub-VS probe labelling

Sequence of USP16 (Q9Y5T5 whole entry, looked up): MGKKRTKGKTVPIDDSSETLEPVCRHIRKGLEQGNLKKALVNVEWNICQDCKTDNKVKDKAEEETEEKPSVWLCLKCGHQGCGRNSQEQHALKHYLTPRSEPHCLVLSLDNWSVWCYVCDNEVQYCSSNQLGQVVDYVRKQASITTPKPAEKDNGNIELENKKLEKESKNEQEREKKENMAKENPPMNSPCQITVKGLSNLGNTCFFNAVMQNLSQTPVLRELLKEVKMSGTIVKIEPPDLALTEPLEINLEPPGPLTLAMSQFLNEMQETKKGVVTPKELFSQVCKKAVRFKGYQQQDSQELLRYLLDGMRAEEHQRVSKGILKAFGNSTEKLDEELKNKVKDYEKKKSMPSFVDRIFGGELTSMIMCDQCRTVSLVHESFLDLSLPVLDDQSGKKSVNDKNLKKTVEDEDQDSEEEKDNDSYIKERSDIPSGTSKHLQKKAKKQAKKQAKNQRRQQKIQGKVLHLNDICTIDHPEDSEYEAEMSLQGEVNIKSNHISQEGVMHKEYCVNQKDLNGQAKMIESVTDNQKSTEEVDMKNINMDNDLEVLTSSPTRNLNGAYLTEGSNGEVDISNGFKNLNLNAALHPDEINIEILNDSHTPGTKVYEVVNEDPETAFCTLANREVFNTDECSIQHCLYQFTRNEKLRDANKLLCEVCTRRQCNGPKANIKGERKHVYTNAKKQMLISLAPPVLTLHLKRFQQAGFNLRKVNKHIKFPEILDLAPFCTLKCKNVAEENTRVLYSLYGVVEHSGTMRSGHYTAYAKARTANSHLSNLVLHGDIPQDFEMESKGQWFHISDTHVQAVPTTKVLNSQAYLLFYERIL
Sequence of UCHL1 (P09936 whole entry, looked up): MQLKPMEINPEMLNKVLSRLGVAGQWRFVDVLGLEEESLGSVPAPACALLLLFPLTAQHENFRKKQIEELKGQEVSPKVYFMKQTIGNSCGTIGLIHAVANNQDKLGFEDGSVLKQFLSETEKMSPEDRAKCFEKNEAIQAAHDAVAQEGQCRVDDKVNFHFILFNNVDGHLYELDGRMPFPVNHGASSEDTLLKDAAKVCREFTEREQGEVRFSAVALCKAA
Sequence of USP10 (Q14694 whole entry): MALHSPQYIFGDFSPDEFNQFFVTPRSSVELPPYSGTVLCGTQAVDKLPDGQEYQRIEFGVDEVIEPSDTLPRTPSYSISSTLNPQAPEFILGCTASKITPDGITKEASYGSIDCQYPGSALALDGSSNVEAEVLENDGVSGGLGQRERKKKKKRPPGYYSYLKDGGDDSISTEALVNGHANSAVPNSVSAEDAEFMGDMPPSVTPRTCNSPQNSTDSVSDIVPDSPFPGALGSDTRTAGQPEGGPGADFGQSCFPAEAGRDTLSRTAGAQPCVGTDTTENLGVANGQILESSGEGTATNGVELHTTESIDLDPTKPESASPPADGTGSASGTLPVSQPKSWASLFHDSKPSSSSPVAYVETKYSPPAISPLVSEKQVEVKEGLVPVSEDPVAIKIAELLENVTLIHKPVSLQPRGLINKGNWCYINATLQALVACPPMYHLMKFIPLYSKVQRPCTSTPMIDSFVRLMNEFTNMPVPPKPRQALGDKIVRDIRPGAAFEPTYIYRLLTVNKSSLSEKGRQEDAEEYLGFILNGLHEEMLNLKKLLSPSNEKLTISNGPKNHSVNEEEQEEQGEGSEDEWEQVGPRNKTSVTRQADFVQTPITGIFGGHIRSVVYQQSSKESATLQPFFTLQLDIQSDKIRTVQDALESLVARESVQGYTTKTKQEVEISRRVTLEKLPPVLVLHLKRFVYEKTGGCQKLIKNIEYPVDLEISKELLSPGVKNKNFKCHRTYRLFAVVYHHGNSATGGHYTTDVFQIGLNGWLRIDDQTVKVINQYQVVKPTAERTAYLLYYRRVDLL

Cl.O=C(CCl)N[C@H]1C[C@@H](n2cccn2)C1
inactive: [1] -0.0562 | [2] -0.797 | [3] 0.13 | [4] 0.118 | [5] -1.11 | [6] 0.478 | [7] -0.14 | [8] 0.0484 | [9] -0.22 | [10] 0.0253
